Compounds with a hit are over-represented: about 3.4% of the library has one in this group of screens.
p47phox inh: blocks human p47phox regulatory protein of NADPH oxidases; AID 1274; inhibition, % at 24.7 µM; 220,000 tested, 0.53% active; P14598; p47phox/p22phox peptide binding, fluorescence polarization, 2 h
14-3-3 Bad PPI: disrupts binding of bovine 14-3-3 zeta to phospho-Bad peptide; AID 781; TR-FRET 14-3-3zeta/Dy647-pBad peptide displacement, 1 h; 220,000 tested, 0.71% active; P63103; inhibition, % at 21.7 µM;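 active = inhibition above about 70%, limit read from the data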
Target sequence (P63103 whole entry, looked up): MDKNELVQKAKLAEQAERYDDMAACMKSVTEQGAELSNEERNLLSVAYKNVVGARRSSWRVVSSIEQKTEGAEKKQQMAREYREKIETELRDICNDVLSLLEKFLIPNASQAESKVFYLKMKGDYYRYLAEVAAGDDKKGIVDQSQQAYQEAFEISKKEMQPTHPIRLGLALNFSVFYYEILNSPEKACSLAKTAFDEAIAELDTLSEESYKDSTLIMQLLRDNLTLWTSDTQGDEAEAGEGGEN
Bim-Mcl-1: human Bim-Mcl-1 interaction inhibition | Q07820 | Bead-based flow cytometry, Bim peptide-Mcl-1 binding | inhibition, % at 10 µM | 190,000 tested, 0.1% active; in the data active = inhibition above about 40%
Target sequence (Q07820 whole entry, looked up): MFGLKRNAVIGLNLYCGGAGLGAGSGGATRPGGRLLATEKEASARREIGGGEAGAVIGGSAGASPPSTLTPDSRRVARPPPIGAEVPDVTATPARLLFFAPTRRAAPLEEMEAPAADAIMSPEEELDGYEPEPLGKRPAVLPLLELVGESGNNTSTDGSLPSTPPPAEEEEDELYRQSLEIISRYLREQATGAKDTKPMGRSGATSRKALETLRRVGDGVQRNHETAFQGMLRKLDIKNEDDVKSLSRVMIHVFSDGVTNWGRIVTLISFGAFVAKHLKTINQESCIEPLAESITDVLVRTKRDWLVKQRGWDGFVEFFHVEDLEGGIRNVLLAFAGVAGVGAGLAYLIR
eIF4E-4G inh: inhibitors of eIF4E and eIF4G interaction in translation initiation | inhibition, % at 21.7 µM | TR-FRET eIF4E-eIF4GI(517-606) binding, 2 h | 220,000 tested, 0.37% active
Mcl1 Noxa PPI: Mcl-1/Noxa interaction inhibition; Q07820; TR-FRET Mcl-1/Noxa peptide binding, 2 h; inhibition, % at 21.7 µM; 220,000 tested, 1.5% active; AID 1022;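 active = compounds that cut the protein-peptide binding signal by more than 50% relative to plate controls in a single-dose test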;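 also: His-tagged Mcl-1 with rhodamine Noxa BH3 peptide and terbium anti-His antibody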
Mcl1-Bid inh: disrupts binding of human Mcl-1 to Bid peptide | TR-FRET Mcl-1/Bid-Dy647 peptide binding, 1536-well | 220,000 tested, 0.97% active | inhibition, % at 21.7 µM;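 active = compounds that cut the binding signal by more than half at the single screening dose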;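 also: His-tagged Mcl-1 with europium anti-His antibody binding Bid BH3 peptide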
Of the large screens only hits and unclear results are named; the others gave an inactive call; [ ] = dose if it differs, or a comment.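 The calls were made as follows, unless noted: active = inhibition above about 30% (limit read from the data); inactive = the rest.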

O=C(NC1CCC(O)CC1)c1ccc(-c2ccc([N+](=O)[O-])cc2)o1 (stereo not given)	Mcl1 Noxa PPI 71 (no result: Bim-Mcl-1)
CCOC(=O)c1cc(-c2ccccc2)n(CC(=O)N2CCCC2)c1C	Mcl1-Bid inh 94
O=C(O)c1ccccc1N/N=C/c1c(Sc2nnnn2-c2ccccc2)nc2ccccn2c1=O	Mcl1 Noxa PPI 78 (no result: Bim-Mcl-1)
O=C(CSc1nnc(-c2cccc(S(=O)(=O)N3CCCCC3)c2)o1)c1ccc[nH]1	none
COc1ccc(OC)c(N=c2ssnc2Cl)c1	none
N#CC(C#N)=C1C=C2C=C(N3CCCCC3)CCC2CC1 (stereo not given)	p47phox inh 112.6
Cn1c2ccccc2c(=O)c2c(=O)n(-c3ccccc3)c(C3CCCCC3)nc21	none
O=C1NN(c2ccc(Cl)cc2)C(=O)/C1=C\c1ccc(-c2cccc(C(=O)O)c2)o1	eIF4E-4G inh 32, Mcl1 Noxa PPI 81
CC(C)(C)C(=O)NC(=S)NNC(=O)c1ccc(Cl)cc1Cl	none
COc1ccccc1OC1=NS(=O)(=O)c2ccccc21	14-3-3 Bad PPI 85
CC1(C)CC(=O)CC(=NCC(=O)O)C1	Mcl1 Noxa PPI 66
COCCNC(=O)C1CC(c2cccc(F)c2)=NO1 (stereo not given)	eIF4E-4G inh 60 (no result: Bim-Mcl-1)
O=S1(=O)c2ccccc2N=NN1Cc1cc(Cl)cc(Cl)c1	Mcl1 Noxa PPI 99
O=C1CSC(c2ccncc2)N1Cc1ccco1 (stereo not given)	none
Cc1cccc2c1c1ccc3c(c1n2C)C(=O)C=CC3=O	Mcl1 Noxa PPI 108.5 (no result: Bim-Mcl-1)
CC(C)NC(=O)c1ccc(CNC(=O)OCC(F)(F)F)cc1	none
COc1ccc(C2CC(=O)C3=C(C2)Nc2ccccc2NC3c2coc3ccccc3c2=O)cc1OC (stereo not given)	Bim-Mcl-1 42
CCOC(=O)c1cc(-c2ccc(F)cc2)n(CC(=O)N2CCCC2)c1C	none
Cc1ccc(NC(=O)CN2C(=O)N/C(=C/c3ccco3)C2=O)cc1	Mcl1 Noxa PPI 61
CCn1c(SCC(=O)Nc2nc3ccc(C)cc3s2)nc2c(c1=O)SC(C)C2 (stereo not given)	Mcl1-Bid inh 56
COC(=O)c1ccc2nc(C)c(C)nc2c1	none
COc1ccc(Nc2nc(N)nc(CSC(=S)N3CCCCC3C)n2)cc1 (stereo not given)	none (no result: Bim-Mcl-1)
CCN(CC)S(=O)(=O)c1cccc(-c2n[nH]c(=S)n2C)c1	none
Cc1ccc(C(=O)OCC(=O)Nc2ccccc2C(F)(F)F)cc1S(=O)(=O)N1CCOCC1	none
O=C(Nc1ccc(C2=NCCN2)cc1)c1ccc(C(=O)Nc2ccc(C3=NCCN3)cc2)c([N+](=O)[O-])c1	14-3-3 Bad PPI 78.8, Mcl1 Noxa PPI 67.3 (no result: Bim-Mcl-1)
Cc1ccc(S(=O)(=O)/N=C2/C=C(C3C(=O)CC(C)(C)CC3=O)C(=O)c3ccccc32)cc1	Mcl1 Noxa PPI 80
CCOc1ccc(NC(=O)CN(C)Cc2cc(=O)n3c(-c4ccccc4)csc3n2)cc1OCC	none
O=C(NCc1ccc(/C=c2\sc3n(c2=O)CCN=3)o1)C(=O)Nc1ccccc1	Mcl1 Noxa PPI 56
COc1ccc(N2C(=O)CCC(C(=O)NCc3cccnc3)C2c2ccc(OC)c(OC)c2)cc1 (stereo not given)	p47phox inh 200
O=C(O)COc1ccccc1/C=N/NC(=O)c1cccc(S(=O)(=O)N2CCOCC2)c1	none
Cc1ccc(S(=O)(=O)N2CCC(C(=O)C3C(=O)CC(C)(C)CC3=O)CC2)cc1	none
CCO[C@@H]1OC(C(=O)O)=C[C@H](c2ccc3c(c2)OCO3)[C@H]1CCCO	none (no result: p47phox inh)
CN=C(C)/C(C(=O)OC)=C(/O)c1ccc(Cl)cc1Cl	none (no result: Bim-Mcl-1)
CN(CC1CCCO1)S(=O)(=O)c1ccc(C(=O)Nc2nccs2)cc1 (stereo not given)	none (no result: Bim-Mcl-1)
Cc1ccc(-c2nn(C)c(=O)c3ccccc23)cc1CNC(=O)Cn1nc(-c2ccccc2)c2ccccc2c1=O	p47phox inh 41, Mcl1-Bid inh 77
CCN(C(=O)C(C)Cl)c1ccccc1 (stereo not given)	none
CCCCN1C(=O)/C(=C/C=C2\SCCN2C)SC1=S	p47phox inh 54
CCCCOc1ccc(OC(=O)Nc2cc(Cl)ccc2OC)cc1	none (no result: Bim-Mcl-1)
O=C(C1=C(O)C(=O)N(c2nccs2)C1c1ccccc1)c1cc2ccccc2o1 (stereo not given)	none (no result: Bim-Mcl-1)
COc1ccccc1C(=O)Nc1ccc(Br)cc1C	none
C#CCOCCOCCOCCNc1nc(N2CCN(C(=O)[C@H](CCC(=O)O)n3cc(C(N)CC(C)C)nn3)CC2)nc(N2CCN(C(=O)[C@H](Cc3ccc(O)cc3)n3cc(C(N)CC(C)C)nn3)CC2)n1 (stereo not given in full)	Mcl1-Bid inh 59
Cc1cc2nc(-c3ccc(NC(=O)C(C)C)cc3)oc2cc1C	Mcl1-Bid inh 73.3
CCCCN(C)CCNC(=O)CCNC(=O)Cn1ccc2ccccc2c1=O	none
COc1ccc(C(=O)CSc2nnc(-c3ccco3)c(-c3ccco3)n2)cc1	Mcl1 Noxa PPI 90, Mcl1-Bid inh 54
CCOc1ccccc1NC(=O)CN(C)S(=O)(=O)c1cccc2nsnc12	Mcl1-Bid inh 88
O=S(=O)(c1ccccc1Cl)N1CCC(O)(c2cccnc2)CC1	none
Cc1ccc(NC(=O)Cn2cccc2)cc1Cl	14-3-3 Bad PPI active
NC(N)=N/N=C/c1ccc(OCc2ccccc2)cc1	none
NS(=O)(=O)c1ccc(NS(=O)(=O)c2ccc(NC(=O)c3ccc(-c4ccccc4)cc3)cc2)cc1	Mcl1-Bid inh 54
CC1CCC(C(C)C)C(OCC(O)CN2CCN(Cc3ccccc3)CC2)C1 (stereo not given)	14-3-3 Bad PPI 74
Cn1c(=O)c(C(=O)CN2CC(=O)Nc3ccccc32)c(N)n(Cc2ccccc2)c1=O	none
C=CCc1ccc(OCCOCCOc2cccc3ccc(C)nc23)c(OC)c1	14-3-3 Bad PPI 74.2, Mcl1-Bid inh 80.3
CCOC(=O)c1c(N)sc2c(NC(C)=O)cccc12	none
O=C(CSc1nc2cc(Cl)c(Cl)cc2[nH]1)c1ccc2c(c1)OCO2	Mcl1 Noxa PPI 57 (no result: Bim-Mcl-1)
COc1ccc(N2CCC(CNC(=O)Nc3ccccc3)C2)cc1 (stereo not given)	Mcl1 Noxa PPI 82.2
CCOC(=O)c1c(C)[nH]c(C(=O)CSc2nc3ccccc3o2)c1C	Mcl1 Noxa PPI 69
Cc1ccc2oc(-c3ccc(C)c(NC(=O)Cc4cccs4)c3)nc2c1	none
COc1ccc(CCN2C(=O)CSC2=Nc2ccc(C)cc2C)cc1OC	none (no result: Bim-Mcl-1)
COC(=O)C1=NNC2(C)C(=O)N(c3ccc(C)cc3)C(=O)C12 (stereo not given)	none (no result: Bim-Mcl-1)
CCOC(=O)c1nnn(-c2nonc2N)c1CSc1ccccc1	Mcl1-Bid inh 52
CCO[C@@H]1OC(C(=O)N2CCN(Cc3ccccc3)CC2)=C[C@H](C2CC2)[C@H]1CCCO	Mcl1-Bid inh 87 (no result: p47phox inh)
COc1ccc(C(=O)NCC(=O)OCC(=O)N2CCC(C)CC2)cc1OC	none
CC1CCCC(CC(=O)O)(CC(=O)O)C1 (stereo not given)	none (no result: Bim-Mcl-1)
CCOc1ccc2nc(SCC(=O)N3c4ccccc4Sc4ccccc43)sc2c1	none
Cc1c(-c2ccncc2)oc2ccc(Br)cc2c1=O	none
COc1ccc(CN2CCN(c3ccccn3)CC2)cc1OCc1ccccc1	14-3-3 Bad PPI 70
CN(Cc1ccccc1)C(=O)C1CCCN(Cc2ccc(Cl)cc2)C1 (stereo not given)	14-3-3 Bad PPI 76
c1ccc2c(N3CCCCCC3)nc(-c3ccncc3)nc2c1	none

High-throughput results: PubChem BioAssay, several laboratories
